For 29 molecules, inhibition score results are on record in PubChem BioAssay AID489042 (NMMLSC, 2010).

Activity calls are given as the source filed them. Rule as the data show it: active = inhibition score above about 11; inactive = the rest.

The experiment can be described thus: S. cerevisiae short- and long-term growth effects – BY4741, OD595, 24 h, dose response (AID 489042). Particulars: flow cytometer event count, 7 d (AID 449753), active compounds read high. On the technique in general: A flow cytometer gives signals particle by particle.
As to `O=C(/C=C/c1cccs1)NC(=S)NNC(=O)Cc1cccs1`, the inhibition score is 11 (active).
For the molecule `Cc1ccc(-c2nn(C(C)(C)C)c3ncnc(N)c23)cc1`, the inhibition score was 0 (inactive).
The result for `NC(=O)CSc1nnc(-c2ccc([N+](=O)[O-])cc2)o1` reads 0 (inactive).
`O=C(Nc1cccc(Cl)c1)Nc1ccc2nccnc2c1`: the inhibition score was 0 (inactive).
The result for `COc1ccc2nc3ccccc3nc2c1` reads 0 (inactive); that for `O=C(O)c1cnc2ccccc2n1`, 0 (inactive); that for `CCN(CC)C(=O)CSc1nnc(-c2cccc(OC)c2)o1`, 0 (inactive).
For `C[C@@]12C(=O)OC(=O)[C@]1(C)C1CCC2O1`, the inhibition score is 11 (active).
With `Cc1ccccc1NC(=O)c1cccc2nc3ccccc3nc12`, the inhibition score was 0 (inactive).
The result for `COc1ccc2nc3ccccc3[n+]([O-])c2c1` reads 0 (inactive).
The result for `O=C(/C=C/c1ccccc1)NC(=S)NNC(=O)Cc1cccs1` reads 0 (inactive); that for `C=CCSc1nnc(-c2ccc([N+](=O)[O-])cc2)o1`, 0 (inactive).
Consider `CCN(CC)c1ccc2nc3ccc(N)cc3[n+](-c3ccccc3)c2c1`, for which the inhibition score is 0 (inactive).
In the case of `C/C(=N\Nc1ncnc2sc(C)c(C)c12)c1ccccn1`, the inhibition score was 10 (inactive).
For the molecule `C#CCSc1nnc(-c2ccc([N+](=O)[O-])cc2)o1`, the inhibition score is 0 (inactive).
Take `COc1ccc2c(c1)c1nnc(SC)nc1n2C`: the inhibition score was 0 (inactive).
Consider `CCN(CC)C(=O)c1cccc2nc3ccccc3nc12`, for which the inhibition score is 0 (inactive).
As to `CC(=O)Nc1ccc2nc3ccccc3nc2c1`, the inhibition score was 0 (inactive).
`O=C(Nc1ccc2nc3ccccc3nc2c1)c1ccccc1`: the inhibition score was 0 (inactive).
`CC(C)(C)Nc1ncnc2c1cnn2-c1ccccc1`: the inhibition score was 0 (inactive).
As for `c1ccc2nc3ccccc3nc2c1`, the inhibition score is 0 (inactive).
In the case of `FC(F)(F)c1nc2cc3nc4ccccc4[nH]c3cc2n1`, the inhibition score is 0 (inactive).
`CSc1nnc(-c2ccc([N+](=O)[O-])cc2)o1`: the inhibition score was 0 (inactive).
In the case of `CNC(=O)c1cccc2nc3ccccc3nc12`, the inhibition score was 0 (inactive).
Regarding `O=C1c2c(O)ccc(O)c2C(=O)c2c(NCCNCCO)ccc(NCCNCCO)c21`, the inhibition score was 0 (inactive).
For `CC(C)OC(=O)CSc1nnc(-c2ccc(Cl)cc2Cl)o1`, the inhibition score is 0 (inactive).
Turning to `O=C(Nc1ccc2nc3ccccc3nc2c1)c1ccc(Br)cc1`, the inhibition score is 0 (inactive).
For `Cc1cc2nc3ccc(N(C)C)cc3nc2cc1N`, the inhibition score is 0 (inactive).
`CCc1nc(NC(C)(C)C)c2cnn(-c3ccccc3)c2n1`: the inhibition score was 0 (inactive).
